Only some compounds are listed: those with a hit (about 1.2% of all), similar ones and a draw of the others.
RAD52 inh: blocks human RAD52 DNA annealing. P43351. recombinant RAD52 DNA annealing, FRET fluorescence. inhibition, % at 18.7 µM. hit rate 0.46% among 360,000;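 active = every replicate showing at least 50% inhibition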
RAD54 inh: blocks human RAD54 Holliday junction branch migration; Q92698; FAM/BHQ fluorescence; inhibition, % at 10.4 µM; hit rate 0.14% among 360,000; AID 602329;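 active = mean normalized replicate activity at least 40 and at least half of replicates scoring 40 or more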;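 note: 0% = median of neutral control wells and 100% = median of positive control wells; inhibitors cause a drop in the FAM fluorescence signal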
NSD2 HMT inh: blocks human histone methyltransferase NSD2; O96028; NSD2 peptide methylation, AlphaScreen, 120 min; inhibition, % at 12.5 µM; hit rate 0.54% among 310,000; AID 743445; in the data active = inhibition above about 50%
Glyco luc inh: N-linked glycosylation inhibition. D54 ERlucT glycosylation luciferase reporter, 24 h; percent of 100 nM tunicamycin response. reporter increase, % at 12.5 µM. hit rate 0.23% among 360,000. AID 588692;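 active = mean luciferase reporter signal, scaled so untreated is 0 and the glycosylation-blocking control 100, at or above a set limit in every replicate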;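 note: luciferase carries N-glycosylation sites so blocking glycosylation raises the light; 0% = median of neutral control wells and 100% = median of 100 nM tunicamycin wells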
Casp6 inh: inhibitors of human caspase-6. inhibition, % at 12.5 µM. hit rate 0.53% among 350,000. AID 686996. P55212. purified caspase-6, Z-VEID-R110 cleavage fluorescence;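 active = mean inhibition across replicates at least about 35%, with every replicate also reaching that limit, limit read from the data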;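 note: 0% = median of neutral control wells and 100% = no fluorescence left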
Target sequence (P55212 24-179 limits assumed): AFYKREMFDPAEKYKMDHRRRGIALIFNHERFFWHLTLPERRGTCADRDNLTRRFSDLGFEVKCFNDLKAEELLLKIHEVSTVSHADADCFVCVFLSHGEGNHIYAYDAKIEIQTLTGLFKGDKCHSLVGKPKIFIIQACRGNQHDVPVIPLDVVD
Target sequence (P55212 194-293 limits assumed): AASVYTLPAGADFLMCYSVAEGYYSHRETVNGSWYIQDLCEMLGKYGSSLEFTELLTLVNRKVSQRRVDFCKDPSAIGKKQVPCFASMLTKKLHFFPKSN
Starred values were filed as active, the others as inactive; nt = no result given.

SMILES	RAD52 inh	RAD54 inh	NSD2 HMT inh	Glyco luc inh	Casp6 inh
CCOC(=O)N1CCN(C(=O)c2ccc(OC(C)=O)cc2)CC1	-9	1	7	0	-5
Cc1ccc(-c2cc(-c3ccco3)c3c(N)c(C(=O)NN)oc3n2)cc1	-28	nt	1	5	1
COc1cccc(C2=NOC(C(=O)NCc3ccco3)C2)c1 (stereo not given)	nt	13	-4	29*	nt
Cc1ccc(S(=O)(=O)Nc2c(C)nn(C)c2C)cc1C	-19	-5	-3	0	0
Cc1ccc(NC(=O)c2ccc(Cl)cc2[N+](=O)[O-])nc1	-1	nt	-3	31*	2
COc1ccc(CN(C)C[C@H]2OCCCC[C@@H](C)Oc3ccc(NS(=O)(=O)c4ccc(Cl)cc4)cc3C(=O)N([C@@H](C)CO)C[C@@H]2C)cc1	51*	-4	nt	nt	-1
C[C@H](CO)N1C[C@H](C)[C@H](CN(C)Cc2ccc(Oc3ccccc3)cc2)Oc2ccc(NS(=O)(=O)c3ccccc3)cc2CC1=O	-12	3	nt	nt	52*
CC(C)NC(=O)N(C)C[C@@H]1OCCCC[C@@H](C)Oc2ccc(NC(=O)Nc3cccc4ccccc34)cc2C(=O)N([C@@H](C)CO)C[C@@H]1C	0	-19	nt	nt	-3
CC(=O)Nc1c(O)nc(SCC(=O)Nc2nnc(SCc3ccccc3)s2)[nH]c1=O	-23	nt	nt	2	80*
Cc1c(CCOC(=O)c2ccc([N+](=O)[O-])cc2)sc[n+]1CC(=O)c1ccccc1	19	nt	-1	1	-8
Cc1ccc(-c2nc(Nc3cccc(C)c3)sc2CC(=O)O)cc1	-14	-1	nt	0	0
Cc1ccc(-c2ccc3c(c2)O[C@@H](CN(C)C(=O)CN(C)C)[C@@H](C)CN([C@H](C)CO)S3(=O)=O)cc1	58*	9	nt	nt	-3
C[C@H]1CN([C@@H](C)CO)C(=O)c2cccc(NC(=O)c3ccncc3)c2O[C@@H]1CN(C)Cc1ccccc1	5	2	nt	nt	nt
O=c1[nH]c(Nc2ccccn2)cc2ccccc12	-12	4	nt	5	90*
COc1ccc(S(=O)(=O)NCC(c2cccs2)N2CCc3ccccc3C2)cc1 (stereo not given)	-16	-3	-3	-4	-1
O=C([C@H]1[C@H](CO)[C@H]2Cn3c(cccc3=O)[C@H]2N1Cc1cc(F)ccc1F)N1CCOCC1	-29	13	nt	nt	37*
Cc1ccc(S(=O)(=O)Nc2ccc3c(c2)CC(=O)N([C@@H](C)CO)C[C@@H](C)[C@H](CN(C)Cc2ccc(-c4ccccc4)cc2)O3)cc1	83*	1	nt	nt	-1
O=C(Nc1ccc(F)cc1)Nc1ccc2c(c1)[C@H]1C[C@H](CC(=O)N3CCCCC3)O[C@@H](CO)[C@H]1O2	nt	0	nt	nt	nt
CCCCN1CCN(C(=O)CSc2nc3cccnc3n2C)CC1	nt	nt	-2	nt	nt
O=C(O)c1ccc(-n2cccc2/C=C2/SC(=O)N(CC(=O)N3CCCC3)C2=O)cc1	-18	6	nt	2	66*
O=C(c1ccccc1F)N1C[C@@H]2O[C@H](CNS(=O)(=O)c3ccccc3)CC[C@@H]21	59*	nt	nt	nt	0
O=C1NC(c2ccccc2)=N/C1=C/c1ccco1	-5	nt	4	1	39*
O=S(=O)(c1ccc(F)cc1)N1CCCCN2[C@H](CO)[C@H](c3ccc(C#CC4CCCC4)cc3)[C@H]2C1	58*	-3	nt	nt	1
O=Cc1cccc(OC(=O)/C=C/c2ccco2)c1	-18	6	2	1	87*
COc1ccc(-c2cc3c(c(-c4ccc(Oc5ccccc5)cc4)n2)[Si](C(C)C)(C(C)C)OC3)cn1	-75	-5	nt	nt	-3
SMILES	RAD52 inh	RAD54 inh	NSD2 HMT inh	Glyco luc inh	Casp6 inh
C[C@H](CO)N1C[C@H](C)[C@@H](CN(C)C(=O)CN(C)C)Oc2cc(C#Cc3ccc(F)cc3)ccc2S1(=O)=O	52*	3	nt	nt	-1
CCOc1nc(N=C(N)N)nc2c(C)cccc12	nt	60*	9	17	nt
O=S(=O)(c1ccccc1)N1CCCCN2[C@H](C1)[C@H](c1ccc(-c3ccccc3F)cc1)[C@@H]2CO	-3	6	nt	nt	-3
C/C(=C\c1ccccc1)C(=O)N1CCC=CC1=O	-9	nt	nt	nt	-4
COc1cccc(S(=O)(=O)Nc2ccc3c(c2)[C@@H]2C[C@@H](CC(=O)NC4CCCCC4)O[C@@H](CO)[C@@H]2O3)c1	0	1	nt	nt	-5
CCNC(=O)[C@H]1[C@H](CO)[C@H]2Cn3c(ccc(-c4ccncc4)c3=O)[C@H]2N1Cc1ccccc1	-4	-13	nt	nt	2
Cc1ccc([N+](=O)[O-])cc1S(=O)(=O)Nc1ccc(C(=O)N(C)C)cc1	-28	1	1	1	-2
O=C(N/N=C/c1ccc([N+](=O)[O-])o1)C1CC1	-7	nt	5	9	42*
CC=Cc1ccc2n(c1=O)C[C@@H]1[C@@H](CO)[C@H](C(=O)NCC3CC3)N(Cc3ccncc3)[C@H]21 (mixture of isomers)	-38	-9	nt	nt	0
O=C1C=C(Nc2ccccc2)C(=O)c2ccccc21	-11	6	nt	-14	-1
O=C(Oc1ccc(Nc2ncnc3ccccc23)cc1)c1cccnc1	1	-6	1	-1	38*
O=c1cc(CN2CCC(Cc3ccccc3)CC2)nc2sccn12	-13	nt	1	-3	4
O=C(Nc1ccc2c(c1)OCO2)N1[C@@H]2CNC[C@H]1C2c1ccc(-c2ccncc2)cc1 (stereo not given in full)	27	nt	nt	nt	1
C[C@H]1CCCCO[C@@H](CN(C)Cc2ccncc2)[C@@H](C)CN([C@@H](C)CO)C(=O)c2cc(NC(=O)c3ccncc3)ccc2O1	-9	1	nt	nt	-2
COc1cccc(S(=O)(=O)N2CCC3(CC2)CN[C@@H](CO)c2c3c3ccc(OC)cc3n2C)c1	10	nt	nt	nt	1
COc1ccc(S(=O)(=O)NC[C@H]2CC[C@H]3[C@H](CN3Cc3cc(F)ccc3F)O2)cc1	66*	nt	nt	nt	-2
O=C(COC(=O)c1c2c(nc3ccccc13)/C(=C\c1ccco1)CC2)NC1CCCC1	-38	nt	34	1	43*
COc1cc2c(cc1OC)C(c1cccs1)N(C(=S)NC(C)C)CC2 (stereo not given)	-22	nt	-1	45*	1
CCCCCc1cc(=O)oc2c(C(CCN(CC)CC)c3cc(OC)c(OC)c(OC)c3)c(OC)cc(OC)c12 (stereo not given)	57*	21	nt	-4	4

Compound activity (PubChem)
